Test results: PubChem BioAssay (EPA / NIEHS)
Records with an inconclusive call do not appear. Activity calls are given as the source filed them. How the source made its calls, unless noted: active means hit-call score of the fitted dose curve at least 0.9, where 1 is the maximum; inactive means score below 0.9.

Columns and labels:
[1] = biological target: Retinoic acid receptor RXR-alpha (Homo sapiens) (UniProt P19793); experiment: ATG_RXRa_TRANS: Attagene TRANS-FACTORIAL HepG2 Assay for human Retinoid X Receptor alpha (RXRa) (AID 2283012; active means hit-call score of the fitted dose curve at least 0.9, where 1 is the maximum)
Sequence of Retinoic acid receptor RXR-alpha (Homo sapiens) (P19793 whole entry, looked up, the tested form may be a part): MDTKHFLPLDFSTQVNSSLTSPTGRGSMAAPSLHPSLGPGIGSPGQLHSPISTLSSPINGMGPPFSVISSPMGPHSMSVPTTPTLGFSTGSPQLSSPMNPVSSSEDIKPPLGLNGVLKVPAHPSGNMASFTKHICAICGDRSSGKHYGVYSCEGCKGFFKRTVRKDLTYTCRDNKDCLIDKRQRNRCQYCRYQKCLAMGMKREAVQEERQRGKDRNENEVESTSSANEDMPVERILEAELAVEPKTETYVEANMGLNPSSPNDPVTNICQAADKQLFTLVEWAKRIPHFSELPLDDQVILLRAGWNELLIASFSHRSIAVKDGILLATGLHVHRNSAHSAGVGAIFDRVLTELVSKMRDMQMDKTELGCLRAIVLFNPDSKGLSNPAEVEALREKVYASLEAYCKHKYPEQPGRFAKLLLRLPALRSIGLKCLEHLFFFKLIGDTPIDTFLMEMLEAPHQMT
In short: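 Measures exogenous chimeric NR-GAL4 activity in transfected HepG2 liver cells after 24 h of dosing. Induced reporter mRNA was detected by RT-PCR with capillary electrophoresis, and gain of signal was analysed against DMSO.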

[2] = biological target: human Retinoid X Receptor beta (RXRb), RXRB (gene 6257) (UniProt P28702); experiment: ATG_RXRb_TRANS: Attagene TRANS-FACTORIAL HepG2 Assay for human Retinoid X Receptor beta (RXRb) (AID 2283013; active means hit-call score of the fitted dose curve at least 0.9, where 1 is the maximum)
Sequence of human Retinoid X Receptor beta (RXRb), RXRB (gene 6257) (P28702 whole entry, looked up, the tested form may be a part): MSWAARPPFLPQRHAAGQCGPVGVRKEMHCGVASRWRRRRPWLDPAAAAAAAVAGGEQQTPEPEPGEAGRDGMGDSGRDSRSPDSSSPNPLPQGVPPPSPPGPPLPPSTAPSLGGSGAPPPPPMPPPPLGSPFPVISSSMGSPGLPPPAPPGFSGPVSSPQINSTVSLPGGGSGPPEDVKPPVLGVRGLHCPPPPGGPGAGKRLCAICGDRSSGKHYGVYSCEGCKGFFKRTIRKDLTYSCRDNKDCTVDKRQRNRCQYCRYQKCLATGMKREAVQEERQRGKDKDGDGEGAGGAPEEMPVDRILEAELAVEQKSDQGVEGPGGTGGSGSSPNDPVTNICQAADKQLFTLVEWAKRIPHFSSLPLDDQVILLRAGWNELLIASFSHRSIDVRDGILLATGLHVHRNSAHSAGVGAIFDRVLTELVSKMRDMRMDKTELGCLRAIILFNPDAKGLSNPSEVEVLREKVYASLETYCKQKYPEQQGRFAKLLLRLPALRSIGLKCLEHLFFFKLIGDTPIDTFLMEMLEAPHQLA
In short: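 Chimeric receptor-Gal4 activity was assessed in transiently transfected human HepG2 cells after 24 h exposure. Transcripts from GAL4-UAS reporters were quantified by fluorescent RT-PCR and capillary electrophoresis, with DMSO as negative control and baseline.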

[3] = biological target: human Thyroid Receptor alpha (THRa1), THRA (gene 7067) (UniProt P10827); experiment: ATG_THRa1_TRANS: Attagene TRANS-FACTORIAL HepG2 Assay for human Thyroid Receptor alpha (THRa1) (AID 2283014; active means hit-call score of the fitted dose curve at least 0.9, where 1 is the maximum)
Sequence of human Thyroid Receptor alpha (THRa1), THRA (gene 7067) (P10827 whole entry, looked up, the tested form may be a part): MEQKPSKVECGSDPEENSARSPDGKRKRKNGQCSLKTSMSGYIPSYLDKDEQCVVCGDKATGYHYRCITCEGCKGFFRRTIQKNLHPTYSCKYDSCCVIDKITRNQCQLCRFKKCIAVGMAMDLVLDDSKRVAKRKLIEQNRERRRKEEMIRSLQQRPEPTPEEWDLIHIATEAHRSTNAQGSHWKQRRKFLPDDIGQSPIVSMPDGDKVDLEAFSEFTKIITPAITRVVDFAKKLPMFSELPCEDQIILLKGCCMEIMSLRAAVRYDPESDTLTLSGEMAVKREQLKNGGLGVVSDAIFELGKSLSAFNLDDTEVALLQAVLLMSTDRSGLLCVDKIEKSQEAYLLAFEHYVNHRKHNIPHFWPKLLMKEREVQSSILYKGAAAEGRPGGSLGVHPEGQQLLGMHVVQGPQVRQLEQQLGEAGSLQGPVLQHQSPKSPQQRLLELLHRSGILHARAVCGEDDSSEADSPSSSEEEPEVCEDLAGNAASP
In short: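 Measured here is mRNA from a GAL4-UAS reporter in transfected HepG2 cells carrying a Gal4-fused receptor, 24 h post-dose. DMSO served as negative control and baseline.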

[4] = read-out: E-selectin (Homo sapiens) (UniProt P16581); experiment: BSK_3C_Eselectin: BioMAP Diversity Plus: 3C Assay for Eselectin Biomarker Activity (AID 2283015); details: primary human endothelial cells (HUVEC); actives raise or lower the signal
In short: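 Endpoint derived by bidirectional fitting against DMSO vehicle; signal is ELISA-detected E-selectin from primary HUVEC at 24 h post-dosing, with parallel SRB staining (0.1% SRB, 560 nm) flagging cytotoxicity.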

[5] = read-out: Interleukin-1 alpha (IL1a), IL1A (gene 3552); experiment: BSK_BE3C_IL1a: BioMAP Diversity Plus: BE3C Assay for Interleukin-1 alpha (IL1a) Biomarker Activity (AID 2283016); details: primary human bronchial epithelial cells; actives raise or lower the signal
In short: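 Signal from IL-1a ELISA, taken 24 h after chemical dosing of human bronchial epithelial cells, is compared with DMSO as baseline using bidirectional curve fitting.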

[6] = read-out: Monocyte Chemoattractant Protein-1 (MCP1), CCL2 (gene 6347); experiment: BSK_3C_MCP1: BioMAP Diversity Plus: 3C Assay for Monocyte Chemoattractant Protein-1 (MCP1) Biomarker Activity (AID 2283017); details: primary human endothelial cells (HUVEC); actives raise or lower the signal
In short: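 Using human vascular primary endothelium, researchers measured MCP-1 by ELISA 24 h after treatment, with DMSO serving as negative control for bidirectional fitting.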

[7] = read-out: Monocyte Chemoattractant Protein-1 (MCP1), CCL2 (gene 6347); experiment: BSK_4H_MCP1: BioMAP Diversity Plus: 4H Assay for Monocyte Chemoattractant Protein-1 (MCP1) Biomarker Activity (AID 2283018); details: primary human endothelial cells (HUVEC); actives raise or lower the signal
In short: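 Endothelial cells from umbilical vein were treated with test chemical, then after 24 h MCP-1 levels were quantified by ELISA; endpoint values came from bidirectional fitting with DMSO as baseline of activity.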

[8] = read-out: Human Leukocyte Antigen - DR isotype (HLADR), HLA-DRA (gene 3122); experiment: BSK_3C_HLADR: BioMAP Diversity Plus: 3C Assay for Human Leukocyte Antigen - DR isotype (HLADR) Biomarker Activity (AID 2283019); details: primary human endothelial cells (HUVEC); actives raise or lower the signal
In short: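 Compound added to primary HUVEC cultures, 24 h incubation, then HLA-DR determined by ELISA; endpoint derived by bidirectional fitting relative to DMSO negative control.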

[9] = read-out: Interleukin-8 (IL8), CXCL8 (gene 3576); experiment: BSK_3C_IL8: BioMAP Diversity Plus: 3C Assay for Interleukin-8 (IL8) Biomarker Activity (AID 2283020); details: primary human endothelial cells (HUVEC); actives raise or lower the signal
In short: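 Endothelial primary cells of human umbilical vein origin are dosed with chemical; after 24 h the IL-8 biomarker is measured by ELISA, and concentration–response is fitted in both directions versus DMSO.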

[10] = read-out: Monokine induced gamma interferon (MIG), CXCL9 (gene 4283); experiment: BSK_3C_MIG: BioMAP Diversity Plus: 3C Assay for Monokine induced gamma interferon (MIG) Biomarker Activity (AID 2283021); details: primary human endothelial cells (HUVEC); actives raise or lower the signal;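 on AC50: MIG protein level measured by immunoassay in the treated endothelial cultures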
In short: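 Endothelial primary cells (human umbilical vein) are dosed with test chemical in the 3C system. MIG levels are measured by ELISA at 24 h and fitted in both directions relative to DMSO.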

[11] = BSK_3C_SRB: Viability Assessment in the BioMAP Diversity Plus: 3C Assay (AID 2283023); details: primary human endothelial cells (HUVEC);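 further: fitted both ways against DMSO so a hit may be signal rise or drop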
In short: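 Overt cytotoxicity is gauged in parallel confluent HUVEC cultures by SRB total-protein staining at the time of biomarker measurement, 24 h after dosing. Gain or loss of signal is fitted versus DMSO.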

[12] = read-out: Matrix Metallopeptidase 1 (MMP1), MMP1 (gene 4312); experiment: BSK_BE3C_MMP1: BioMAP Diversity Plus: BE3C Assay for Matrix Metallopeptidase 1 (MMP1) Biomarker Activity (AID 2283024); details: primary human bronchial epithelial cells; actives raise or lower the signal
In short: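 MMP1 signal, measured by ELISA after a 24 h chemical exposure of human primary bronchial epithelial cells, is analysed with bidirectional fitting using DMSO as negative control.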

[13] = BSK_3C_Vis: BioMAP Diversity Plus: 3C Assay for Morphology Visualization (AID 2283025); details: primary human endothelial cells (HUVEC);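 further: fitted both ways so gain or loss versus DMSO counts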
In short: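 Morphology read by light microscopy serves as a background control for the multiplexed 3C assay in human umbilical vein endothelial cells, taken 24 h after dosing, with DMSO as the negative control and bidirectional curve fitting.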

[14] = read-out: Pselectin, SELP (gene 6403); experiment: BSK_4H_Pselectin: BioMAP Diversity Plus: 4H Assay for Pselectin Biomarker Activity (AID 2283026); details: primary human endothelial cells (HUVEC); actives raise or lower the signal
In short: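 Endothelial primary cells (human umbilical vein) are dosed, incubated 24 h, and assayed for surface P-selectin by ELISA; responses in either direction are fitted relative to the DMSO negative control.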

[15] = BSK_4H_SRB: Viability Assessment in the BioMAP Diversity Plus: 4H Assay (AID 2283027); details: primary human endothelial cells (HUVEC);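 further: cells exposed to compound for 24 h before staining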;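 on AC50: curves fitted both ways versus DMSO so AC50 may be loss or gain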
In short: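 Cytotoxicity readout: sulforhodamine B (0.1%) staining of total protein after 10% TCA fixation, measured at 560 nm in human umbilical vein endothelium at 24 h. DMSO set the baseline; fitting was bidirectional.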

[16] = BSK_BE3C_SRB: Viability Assessment in the BioMAP Diversity Plus: BE3C Assay (AID 2283028); details: primary human bronchial epithelial cells;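 on AC50: fitted both ways so AC50 may mark signal gain or loss versus DMSO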
In short: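 SRB total-protein staining (0.1%, after TCA fixation) of chemically dosed human bronchial epithelial primary cells at 24 h; DMSO serves as the negative control for bidirectional curve fitting.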

[17] = read-out: Thrombomodulin, THBD (gene 7056); experiment: BSK_3C_Thrombomodulin: BioMAP Diversity Plus: 3C Assay for Thrombomodulin Biomarker Activity (AID 2283029); details: primary human endothelial cells (HUVEC); actives raise or lower the signal
In short: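 Endothelial cells from umbilical vein are dosed with test chemical and incubated 24 h. Thrombomodulin is then quantified by ELISA, with DMSO serving as negative control and activity baseline.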

[18] = read-out: Urokinase-type plasminogen activator receptor (uPAR), PLAUR (gene 5329); experiment: BSK_4H_uPAR: BioMAP Diversity Plus: 4H Assay for Urokinase-type plasminogen activator receptor (uPAR) Biomarker Activity (AID 2283030); details: primary human endothelial cells (HUVEC); actives raise or lower the signal
In short: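 Endpoint derived via bidirectional curve fitting against DMSO baseline; readout was ELISA detection of uPAR on umbilical vein endothelial cells at 24 h post-treatment, with SRB-stained parallel cultures assessing cytotoxicity.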

[19] = biological target: human Vitamin D Receptor (VDR), VDR (gene 7421) (UniProt P11473); experiment: ATG_VDR_TRANS: Attagene TRANS-FACTORIAL HepG2 Assay for human Vitamin D Receptor (VDR) (AID 2283022; active means hit-call score of the fitted dose curve at least 0.9, where 1 is the maximum)
Sequence of human Vitamin D Receptor (VDR), VDR (gene 7421) (P11473 whole entry, looked up): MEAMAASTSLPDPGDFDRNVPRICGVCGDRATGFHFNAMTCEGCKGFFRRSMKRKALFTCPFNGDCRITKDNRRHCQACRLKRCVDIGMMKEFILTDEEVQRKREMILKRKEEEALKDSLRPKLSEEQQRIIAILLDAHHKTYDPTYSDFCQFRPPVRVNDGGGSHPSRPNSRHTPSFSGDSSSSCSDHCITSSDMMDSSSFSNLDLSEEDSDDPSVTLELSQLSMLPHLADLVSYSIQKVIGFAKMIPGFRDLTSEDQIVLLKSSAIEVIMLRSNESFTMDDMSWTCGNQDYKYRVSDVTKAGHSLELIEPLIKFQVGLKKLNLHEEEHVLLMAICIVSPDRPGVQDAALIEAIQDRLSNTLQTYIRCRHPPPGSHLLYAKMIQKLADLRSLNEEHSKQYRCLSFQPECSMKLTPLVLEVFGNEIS
In short: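 Multiplexed TRANS reporter in HepG2; 24 h treatment; reporter mRNA by RT-PCR plus capillary electrophoresis; upregulation scored relative to DMSO.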

[20] = biological target: human RAR-related Orphan Receptor gamma (RORg), RORC (gene 6097) (UniProt P51449); experiment: ATG_RORg_TRANS: Attagene TRANS-FACTORIAL HepG2 Assay for human RAR-related Orphan Receptor gamma (RORg) (AID 2283011; active means hit-call score of the fitted dose curve at least 0.9, where 1 is the maximum)
Sequence of human RAR-related Orphan Receptor gamma (RORg), RORC (gene 6097) (P51449 whole entry, looked up, the tested form may be a part): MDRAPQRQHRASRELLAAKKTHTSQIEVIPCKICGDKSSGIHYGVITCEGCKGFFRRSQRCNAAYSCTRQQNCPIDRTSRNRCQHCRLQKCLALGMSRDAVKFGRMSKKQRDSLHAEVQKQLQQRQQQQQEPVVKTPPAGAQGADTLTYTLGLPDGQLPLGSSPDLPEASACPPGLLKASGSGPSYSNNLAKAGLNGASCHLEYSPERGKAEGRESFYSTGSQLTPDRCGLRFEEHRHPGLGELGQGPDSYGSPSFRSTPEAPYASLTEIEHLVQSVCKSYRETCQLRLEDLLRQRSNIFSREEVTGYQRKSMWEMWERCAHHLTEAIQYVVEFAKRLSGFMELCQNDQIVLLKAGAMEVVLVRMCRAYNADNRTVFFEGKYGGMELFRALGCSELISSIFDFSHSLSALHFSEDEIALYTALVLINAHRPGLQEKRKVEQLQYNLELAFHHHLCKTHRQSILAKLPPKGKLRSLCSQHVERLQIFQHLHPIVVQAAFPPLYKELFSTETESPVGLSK
In short: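 Chimeric RORg-Gal4 transactivation in transfected HepG2; 24 h exposure; RT-PCR/capillary electrophoresis readout of reporter mRNA, DMSO baseline.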

Measured: AC50

Sequence of E-selectin (Homo sapiens) (P16581 whole entry, looked up): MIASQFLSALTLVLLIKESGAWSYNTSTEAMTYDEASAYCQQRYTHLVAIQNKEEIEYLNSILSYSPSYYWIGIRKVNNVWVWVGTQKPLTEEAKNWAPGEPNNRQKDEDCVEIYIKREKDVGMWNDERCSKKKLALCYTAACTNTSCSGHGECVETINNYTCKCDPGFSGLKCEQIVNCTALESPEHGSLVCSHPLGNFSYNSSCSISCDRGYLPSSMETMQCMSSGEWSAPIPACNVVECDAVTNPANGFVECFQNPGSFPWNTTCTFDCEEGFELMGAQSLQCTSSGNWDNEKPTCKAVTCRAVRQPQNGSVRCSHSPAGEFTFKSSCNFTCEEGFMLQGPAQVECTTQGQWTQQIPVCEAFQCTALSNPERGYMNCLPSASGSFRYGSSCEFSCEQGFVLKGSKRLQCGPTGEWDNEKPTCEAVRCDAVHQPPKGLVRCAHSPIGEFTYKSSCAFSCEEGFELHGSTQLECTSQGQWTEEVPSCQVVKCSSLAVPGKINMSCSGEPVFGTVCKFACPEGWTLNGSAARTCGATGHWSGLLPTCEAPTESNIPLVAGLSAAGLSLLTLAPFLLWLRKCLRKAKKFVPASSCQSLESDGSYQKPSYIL

N#Cc1cc(Br)c(O)c(Br)c1
active: [7] 14.3 µM | [8] 28 µM | [11] 20 µM | [14] 16.5 µM | [15] 19 µM | [18] 16.9 µM
not listed: [19] | [20]
inactive: all other assays above

Fc1ccc(Oc2ccnc3cc(Cl)cc(Cl)c23)cc1
inactive: [1] | [2] | [3]
active: [4] 32.3 µM | [5] 30.7 µM | [6] 30.4 µM | [7] 22.1 µM | [8] 25.1 µM | [9] 31.5 µM | [10] 31.2 µM | [11] 22.9 µM | [12] 35.9 µM | [13] 29.4 µM | [14] 23 µM | [15] 30.8 µM | [16] 32.8 µM | [18] 32.1 µM

Cc1c(F)c(F)c(COC(=O)C2C(/C=C(\Cl)C(F)(F)F)C2(C)C)c(F)c1F (configuration not stated)
active: [4] 12 µM | [8] 14.8 µM | [11] 13.7 µM | [13] 9.8 µM
not listed: [1] | [3] | [16] | [17] | [20]
inactive: all other assays above

Cc1ccc(-c2c(Cl)nc(C#N)n2S(=O)(=O)N(C)C)cc1
active: [4] 15.8 µM | [6] 26.3 µM | [7] 20 µM | [8] 20 µM | [9] 15.8 µM | [11] 26.1 µM | [13] 15.2 µM | [14] 17.7 µM | [15] 25.5 µM | [16] 27.4 µM | [18] 14.7 µM
inactive: [20] | [1] | [3] | [5] | [10] | [19] | [12] | [17]

CNC(=O)ON=CC(C)(C)SC
not listed: [2] | [3] | [17] | [19]
inactive: all other assays above

Cc1cc(Cl)ccc1OCC(=O)O
not listed: [1] | [2] | [19]
inactive: all other assays above

CCOc1cc(Oc2ccc(C(F)(F)F)cc2Cl)ccc1[N+](=O)[O-]
active: [7] 11.5 µM | [8] 3.32 µM | [11] 14.1 µM | [12] 7.63 µM | [16] 6.77 µM
not listed: [1] | [2] | [17] | [19]
inactive: all other assays above

COP(N)(=O)SC (configuration not stated)
not listed: [3] | [17] | [19]
inactive: all other assays above

N#CC(CCc1ccc(Cl)cc1)(Cn1cncn1)c1ccccc1 (configuration not stated)
active: [11] 20 µM | [13] 39 µM | [16] 13.5 µM
not listed: [3] | [17] | [19]
inactive: all other assays above
